Bioassay records as filed in PubChem BioAssay.
D1 antag = human D1 dopamine receptor antagonism | P21728 | HEK293 TREx D1 cells, calcium flux, dopamine EC80; active compounds read low | activity change, negative = inhibition, % at 10 µM | 360,000 compounds, 3.2% hits | AID 504652; in the data active means activity change below about -30%; further: on the % scale 0 is the no-effect control and ±100 the full control effect
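Inducible Hek293 Trex D1 cells (tetracycline, overnight, 30 C). Calcium dye 30–90 min RT. Antagonist mode: EC80 dopamine added after 180 s compound read.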
D1 agonist = activates the human D1 dopamine receptor; P21728; HEK293 T-REx D1 cells, calcium flux, agonist mode; activation, % at 2 µM; 360,000 compounds, 1% hits; in the data active means activation above about 30%; further: 0% is about no effect
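Inducible HEK293 T-REx D1 cells, force-coupled to calcium signalling, were plated at 4000 cells/well with tetracycline and held overnight at 30 C. After no-wash calcium dye loading, compound-evoked calcium rise over 180 s flagged agonists.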
D1 potentiator = enhances dopamine response at the human D1 receptor | P21728 | potentiation, % at 10 µM | 360,000 compounds, 0.036% hits | HEK293 TREx D1 cells, calcium flux, dopamine EC20 potentiation; in the data active means potentiation above about 30%; further: 0% is about no effect
TRPV1 agonist = human TRPV1 agonism; Q8NER1; TRPV1-expressing cells, Fluo-8 calcium influx, agonist mode; activation, % at 8.33 µM; 320,000 compounds, 0.19% hits; AID 540275; in the data active means activation above about 80%; inconclusive means between about 30% and that limit; further: 0% is about no effect
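Cells expressing TRPV1 were dye-loaded with Fluo-8 and read kinetically: 10 s baseline, 3 min after compound (agonist portion), then 2 min after EC20 capsaicin (allosteric enhancer portion). Calcium-bound dye fluorescence at 480/520 nm.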
TRPV1 potentiator = potentiators of human vanilloid receptor 1 (TRPV1); AID 540277; 320,000 compounds, 0.02% hits; Q8NER1; potentiation, % at 8.33 µM; TRPV1-expressing cells, Fluo-8 calcium influx, capsaicin EC20 potentiation; in the data active means potentiation above about 80%; inconclusive means between about 30% and that limit; further: 0% is about no effect
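TRPV1-expressing cells were cultured overnight at 35.5C and loaded with Fluo-8 calcium dye for 40 to 90 min at room temperature. After a 10 s baseline, compound was added and calcium influx was read kinetically for 3 min (ex 480/em 520 nm).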
* marks the source's active call; other numbers are inactive results; ? = inconclusive; . = no result shown; ! = not confirmed by another sample. Shown are actives, neighbours in structure and some others; about 4.2% of the full set was active somewhere.

SMILES	D1 antag	D1 agonist	D1 potentiator	TRPV1 agonist	TRPV1 potentiator
O=C(O)c1ccc2c(c1)C(=O)N([C@]1(C(=O)O)C[C@H]1c1ccccc1)C2=O	-6	2	-4	.	.
Cn1ccc2cc(S(=O)(=O)N3CCCC(C(=O)NCc4ccc(F)cc4)C3)ccc21 (stereo unspecified)	8	0	-4	.	.
O=C(CSc1ncccn1)n1c2c(c3ccccc31)CCCC2	-43*	6	0	3	20
O=C(CCSCc1cccc(Cl)c1)NCc1ccc(F)cc1Cl	0	10	3	.	.
CCOC(=O)C1=CC[C@]2(C)c3c(c4ccccc4n3C)C(=O)C1N2C	-45*	2	-8	-3	1
O=C(NCc1nc2cccnc2n1Cc1ccc(F)cc1)c1ccccc1C(F)(F)F	3	0	-2	.	.
COc1ccc(-c2cccc(NS(=O)(=O)c3cc(C)c(Cl)cc3C)c2)nn1	7	3	2	.	.
Cc1cccc(NC(=O)c2sc3nc4c(c(-c5cccs5)c3c2N)CN(C)CC4)c1	-40*	2	-22	-5	10
CCN(C(=O)CCS(=O)(=O)c1cc2[nH]c(=O)c(=O)[nH]c2cc1C)c1ccccc1	-80*	0	-1	.	.
COc1ccc(C(c2sc3nc(C)nn3c2O)N2CCN(Cc3ccccc3)CC2)cc1OC (stereo unspecified)	-51*	2	-11	-2	2
Clc1cccc(CSc2ccc(-c3cccs3)nn2)c1	-3	45*	-3	.	.
COc1ccc(S(=O)(=O)N2CCC(Oc3ccc(-n4cnnn4)cc3)CC2)cc1OC	-9	1	-1	.	.
O=C(/C=C/c1ccccc1)Nc1nc(-c2ccncc2)cs1	-6	2	-1	8	-11
Cc1ccc(NS(=O)(=O)c2ccc(C(=O)N3CC(C)CC(C)C3)cc2)cc1 (stereo unspecified)	-42*	73*	1	?	-21
COc1ccc(CCNC(=O)Cn2c(-c3cccs3)cc3cc(F)ccc32)cc1OC	-17	4	-4	.	.
COCCC1CCCCN1C(=O)c1cc(COc2ccc(-n3cncn3)cc2)on1 (stereo unspecified)	-64*	18	-9	7	6
O=C(Nc1ccc(N2CCOCC2)c(Cl)c1)c1ccco1	-34*	3	-14	?	-4
CC(=O)c1nc(N2C(=O)CC(Cc3cccc(C)c3)C2=O)sc1C (stereo unspecified)	-53*	4	-5	0	0
Cc1ccc(CNC(=O)Cn2cc(S(=O)(=O)Cc3ccccc3F)c3ccccc32)cc1	-12	32*	0	.	.
COc1cccc(-c2nnc(SCC(=O)NC3CCS(=O)(=O)C3)n2C)c1 (stereo unspecified)	-35*	3	-7	-2	7
COC(=O)N/N=C(\C)c1cccs1	-5	0	5	3	-2
Cc1ccc(NC(=O)Cn2cc3c(n2)CCCCC3)cc1	6	40*	2	.	.
CC(=O)Oc1ccc(N2C(=O)c3cccc4c([N+](=O)[O-])ccc(c34)C2=O)cc1	-41*	2	-8	-3	-6
Cc1cccc(NC(=O)c2cccc(N3C(=O)C4CCC(C)CC4C3=O)c2)c1C (stereo unspecified)	-49*	4	0	10	-5
CC(=O)N(c1ccccc1C)C1CCCC1	4	0	-4	3	-4
SMILES	D1 antag	D1 agonist	D1 potentiator	TRPV1 agonist	TRPV1 potentiator
Cc1cc(-c2ccc(C)c(S(=O)(=O)NCC3CCN(Cc4ccc(F)cc4)CC3)c2)on1	-33*!	9	-7	8	-7
CCCCN(C)C(=O)C1CCC(CNS(=O)(=O)c2ccc3c(c2)CC(C)N3C(C)=O)CC1 (stereo unspecified)	-36*!	2	-9	0	3
C=CCn1c(SCC(=O)/C(C#N)=C(\C)N)nnc1C1CCCCC1	-75*	2	-8	0	9
CCOC(=O)CNC1CC(=O)N(c2cccc(Cl)c2)C1=O (stereo unspecified)	4	3	-2	-5	8
Cc1cccc(N(C)C(=O)c2cc(S(=O)(=O)N3CCc4ccccc43)cn2C)c1	-4	2	-4	27	1
COc1ccc(Cl)cc1NC(=O)c1cc(=O)c2cc(C)cc(C)c2o1	-8	1	1	.	.
COc1cccc(-c2nnn(CCC(=O)O)n2)c1	-40*	0	-10	0	13
Cc1ccc(NC(=S)NCCSc2ccc(Cl)cc2)c(C)c1	-33*	22	-6	-5	-28
CN(C)c1ccc(/C=C2\SC(=O)N(CCc3nnc(N)s3)C2=O)cc1	4	62*	-8	?	5
O=C(Cc1cccc(C(F)(F)F)c1)NCC(=O)Nc1cc(Cl)ccc1Cl	7	3	32*	?	-23
CCOC(=O)N/N=C\c1ccc(-c2cccc(C(F)(F)F)c2)o1	-5	3	-2	9	-7
CC(C)c1ccc(/C=N\NC(=O)c2ccc(Cn3cccn3)o2)cc1	35	7	-2	82*	8
Cc1c(Cl)cccc1-n1ncc(C(=O)N2CCN(C)CC2)c1C1CCN(C(=O)OC(C)(C)C)CC1	5	5	-2	.	.
CC(C)CCn1c(=O)c2sccc2n2c(CCCC(=O)NCCc3ccccc3)nnc12	-8	0	-4	.	.
CCCC(=O)OCCNc1cc(Sc2nc3ccccc3[nH]2)c2nonc2c1[N+](=O)[O-]	-49*	0	-10	2	16
CC(Oc1ccc(Br)cc1)C(=O)NCC(C)(C)N1CCOCC1 (stereo unspecified)	-19	6	-6	-4	23
COc1cc(N2CCCC2)c(OC)cc1/C=C(/C#N)c1ccc(F)cc1	-8	23	2	4	2
Cc1ccc(Cl)cc1NC(=O)CSc1nc2c(c(=O)[nH]1)CN(Cc1ccccc1)CC2	-81*	10	-3	.	.
COc1ccccc1NC(=O)c1cc(Br)ccc1Cl	-35*	0	-1	-3	9
COc1ccc(S(=O)(=O)Nc2c(NC3CCCCC3)c3ccccc3oc2=O)cc1	-31*	0	-8	24	-10
Cn1ncc2c(Nc3cccc(F)c3)ncnc21	9	0	0	.	.
Cn1cc(S(=O)(=O)N2CCc3ccccc32)cc1C(=O)Nc1ccc(Cl)cc1	-37*	7	-2	-13	24
Cc1cccc2cc(CN(C(=O)c3cccc(Cl)c3)c3ccccc3)c(=O)[nH]c12	10	1	1	.	.
Cc1ccc(C)c(NC(=O)CSc2nc(=O)n(Cc3ccncc3)c3c2CCC3)c1	.	-1	1	.	.
Cc1nn(C)c2c1c(-c1ccccc1)cc(=O)n2Cc1ccccc1C#N	2	20	-4	.	.
